The record followed here is PubChem BioAssay (NCI).

This is part of a sample that, as a whole, favours compounds with a hit. Of some 83,000 tested, about 20% had one in any assay.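 Compound tested at a single concentration for 48 hours in 96-well plates; a percent growth value below 10 was scored as active.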 Values without a mark were called inactive. Activity calls are given as the source filed them.

Test systems include SK-MEL-2 melanoma; EKVX NSCLC; SN12C renal; UO-31 renal; TK-10 renal; ACHN renal; CAKI-1 renal; CCRF-CEM leukemia; MOLT-4 leukemia; SR leukemia; OVCAR-8 ovarian; OVCAR-4 ovarian; SK-OV-3 ovarian; IGROV1 ovarian; OVCAR-3 ovarian; NCI/ADR-RES ovarian; A498 renal; RPMI-8226 leukemia; OVCAR-5 ovarian; HS 578T breast.
What all share (assay): NCI-60 one-dose screen, 48 h (100 = growth as untreated, 0 = no growth, -100 = all killed)
Details in all cases: 10 µM unless noted

Take `O=C(c1ccccc1)C(CN1CCCCC1)c1ccccc1` (stereo not given): the growth with SK-MEL-2 melanoma was 50.1%; in the assay with EKVX NSCLC, 93.8%; in the assay with SN12C renal, 26%; with UO-31 renal, -36.3% (active); in the assay on TK-10 renal, 10.9%; in the assay on ACHN renal, -12.5% (active). The growth in the assay on CAKI-1 renal was 1.39% (active); with CCRF-CEM leukemia it was -20.2% (active); with MOLT-4 leukemia, 0.0819% (active); in the assay on SR leukemia, -3.65% (active); in the assay with OVCAR-8 ovarian, 15.6%; with OVCAR-4 ovarian, 39.7%. The growth is 107% with SK-OV-3 ovarian, 56% with IGROV1 ovarian, 14.9% in the assay on OVCAR-3 ovarian and 12.6% with NCI/ADR-RES ovarian.
In the case of `O=C(N/N=C/c1cccc([N+](=O)[O-])c1)c1ccc(Br)o1`, the growth in the assay with SK-MEL-2 melanoma is 103%; in the assay on EKVX NSCLC it was 103%; with SN12C renal, 142%; in the assay with UO-31 renal, -25.2% (active); with TK-10 renal, 129%; with CAKI-1 renal it was 98.3%. Moreover, the growth is 129% with A498 renal; 78.2% in the assay on CCRF-CEM leukemia; 132% in the assay on MOLT-4 leukemia; 134% in the assay on SR leukemia; 85.9% in the assay on RPMI-8226 leukemia; 39.4% in the assay with OVCAR-8 ovarian. Further, the growth is 107% in the assay with OVCAR-5 ovarian; 105% with OVCAR-4 ovarian; 97.7% in the assay with SK-OV-3 ovarian; 111% in the assay on OVCAR-3 ovarian; 158% in the assay with HS 578T breast; 101% in the assay on NCI/ADR-RES ovarian.
In the case of `CC(=O)Nc1cc(C(c2ccccc2)c2ccccc2)cc(C(c2ccccc2)c2ccccc2)c1C`, the growth in the assay with SK-MEL-2 melanoma is 27%; in the assay on EKVX NSCLC, 61.4%; in the assay with SN12C renal it was 69.7%; with UO-31 renal, 49.3%; in the assay with TK-10 renal it was 84.3%; in the assay on CAKI-1 renal it was 49.2%. For the same compound, the growth in the assay with CCRF-CEM leukemia is 34.1%; with MOLT-4 leukemia it was 8.92% (active); with SR leukemia, 14.3%; in the assay on RPMI-8226 leukemia, 11.2%; in the assay with OVCAR-8 ovarian, 73.8%; in the assay with OVCAR-5 ovarian it was 75.4%. The growth with OVCAR-4 ovarian was 43.8%; in the assay on SK-OV-3 ovarian it was 77%; in the assay on IGROV1 ovarian, 58%; in the assay on OVCAR-3 ovarian, 49.8%; with NCI/ADR-RES ovarian it was 51.8%.
With `COCCOCCOCCOCCOc1ccc2c(c1)C(=O)c1nc3ncccc3c(=O)n1-2`, the growth in the assay with SK-MEL-2 melanoma is 6.22% (active); in the assay on EKVX NSCLC, 10.5%; in the assay on SN12C renal, -93% (active); in the assay on UO-31 renal, -7.56% (active); in the assay with TK-10 renal it was -77.4% (active); with ACHN renal, -19.5% (active). The growth in the assay with A498 renal is -100% (active); in the assay on CCRF-CEM leukemia it was 5.42% (active); with MOLT-4 leukemia it was -28.7% (active); in the assay with SR leukemia it was -86.3% (active); in the assay with RPMI-8226 leukemia, -55.5% (active); in the assay on OVCAR-8 ovarian it was 0.221% (active). Further, the growth is -98.6% (active) in the assay on OVCAR-5 ovarian; -15.3% (active) with OVCAR-4 ovarian; -4.3% (active) with SK-OV-3 ovarian; 7.34% (active) in the assay on IGROV1 ovarian; -60.7% (active) in the assay with OVCAR-3 ovarian; -25.2% (active) in the assay with HS 578T breast. Further, in the assay on NCI/ADR-RES ovarian, the growth is 0.343% (active).
Turning to `COc1ccc2c3c(ccc2c1)C(=O)/C(=C\O)CC3`, the growth with SK-MEL-2 melanoma is 99.8%; with EKVX NSCLC, 78.5%; in the assay with SN12C renal, 100%; in the assay on UO-31 renal it was 96.6%; with TK-10 renal, 93.4%; with ACHN renal, 102%. Moreover, the growth in the assay with CAKI-1 renal was 105%; with CCRF-CEM leukemia, 72.4%; with MOLT-4 leukemia, 88.4%; with SR leukemia, 94.6%; in the assay with OVCAR-8 ovarian, 97.4%; in the assay with OVCAR-5 ovarian, 107%. In addition, the growth with OVCAR-4 ovarian was 100%; with SK-OV-3 ovarian it was 91.6%; in the assay on IGROV1 ovarian, 111%; in the assay with OVCAR-3 ovarian it was 99.6%; in the assay with NCI/ADR-RES ovarian it was 96.3%.
With `O=Cc1ccccc1C(=O)O`, the growth was 109% in the assay with SK-MEL-2 melanoma; 94% in the assay with EKVX NSCLC; 104% with SN12C renal; 90% in the assay with UO-31 renal; 93.2% in the assay with TK-10 renal; 96% in the assay with CAKI-1 renal. In addition, the growth in the assay on A498 renal is 109%; in the assay with CCRF-CEM leukemia, 104%; in the assay with MOLT-4 leukemia, 98.6%; in the assay on SR leukemia, 89.8%; with RPMI-8226 leukemia, 106%; with OVCAR-8 ovarian it was 104%. Moreover, the growth in the assay on OVCAR-5 ovarian is 97.9%; in the assay on OVCAR-4 ovarian, 92.6%; in the assay with SK-OV-3 ovarian, 104%; with IGROV1 ovarian, 110%; in the assay on OVCAR-3 ovarian, 102%; in the assay with HS 578T breast, 100%. The growth in the assay on NCI/ADR-RES ovarian is 104%.
Turning to `CCCCCCCCCCN1CCC(N2CCCCC2)CC1`, the growth in the assay with SK-MEL-2 melanoma is -19.9% (active); in the assay on EKVX NSCLC it was 37.4%; in the assay with SN12C renal it was 45.4%; in the assay with UO-31 renal it was -86.7% (active); with TK-10 renal, 25.2%; with ACHN renal, 38.2%. Moreover, the growth with A498 renal is 74.2%; in the assay on CCRF-CEM leukemia, 6.95% (active); in the assay on MOLT-4 leukemia, -26% (active); in the assay on RPMI-8226 leukemia, -44.8% (active); with OVCAR-8 ovarian, -1.39% (active); with OVCAR-5 ovarian, 41.5%. For the same compound, the growth is 53.7% in the assay with OVCAR-4 ovarian; 20.9% with SK-OV-3 ovarian; 20.1% in the assay on OVCAR-3 ovarian; -5.23% (active) in the assay on HS 578T breast; 49.7% in the assay on NCI/ADR-RES ovarian.
As for `Clc1ccc2c(c1)C(Br)c1cc(Cl)cc(Cl)c1-2` (stereo not given), the growth in the assay on SK-MEL-2 melanoma was 95.5%; in the assay on EKVX NSCLC, 46.2%; with SN12C renal, 27.5%; in the assay with UO-31 renal, 76.6%; in the assay with TK-10 renal, 118%; in the assay with A498 renal, 120%. The growth in the assay on CCRF-CEM leukemia was -37.8% (active); in the assay with MOLT-4 leukemia, -20.2% (active); in the assay on SR leukemia it was -4.33% (active); in the assay with OVCAR-8 ovarian, 101%; in the assay with OVCAR-5 ovarian, 84.4%; with SK-OV-3 ovarian it was 80%. The growth is 57.1% in the assay on IGROV1 ovarian, 91.7% in the assay on OVCAR-3 ovarian, 65.1% with HS 578T breast and 96.1% in the assay on NCI/ADR-RES ovarian.
For the compound `CCN(CC)c1ccc(/C=C/C(=O)c2cccc(NS(C)(=O)=O)c2)cc1`, the growth was 83.1% with SK-MEL-2 melanoma; 57.6% with EKVX NSCLC; 40.3% with SN12C renal; 37.2% with UO-31 renal; 25.6% in the assay with TK-10 renal; 37.7% in the assay on ACHN renal. The growth is 22.8% in the assay with A498 renal; 13.3% in the assay with CCRF-CEM leukemia; 8.78% (active) with MOLT-4 leukemia; -4.7% (active) in the assay on SR leukemia; 64.4% in the assay on OVCAR-5 ovarian; 42.2% in the assay on OVCAR-4 ovarian. Moreover, the growth was 51.1% with SK-OV-3 ovarian, 9.33% (active) in the assay with IGROV1 ovarian, 28.5% in the assay with HS 578T breast and 26.4% with NCI/ADR-RES ovarian.
